Measurements reported in PMC5515408, “Sequence-specific DNA binding by MYC/MAX to low-affinity non-E-box motifs”.
The full ranking holds about 5,000 sequences; the median of “log2 normalized fluorescence” is about 0.089, and the highest 2% start at about 0.81. The sample holds the highest values, similar sequences and a random draw of the others, so the mix is not that of the screen.

Molecular target: MYC (p64);MAX (p21), in MYC:MAX (human;human, UniProt P01106-1;P61244-2 1-439;1-151, |)
Test: protein-binding microarray (anti-MAX antibody); PBM: 15 mM Tris-HCl pH 7.5, 100 mM KCl, 0.075% NP40, 7.5 mM beta-mercaptoethanol, 375 ng/ul BSA, 8 ng/ul poly(dA-dT):(dA-dT), 550 ng complex, 60 min, room tempe; high values mean tight binding
Conditions: protein: recombinant;recombinant; tags: 6xHis;6xHis; copies: 1;1; label: 3' end of printed strand (linker) attached to glass slide; dsDNA, one strand shown
Procedure, shortened: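 For each of ~5000 unique double-stranded 12-nt sequences, spotted in triplicate on a custom Agilent glass array, binding of His-tagged human MYC:MAX or MAX:MAX dimers is reported as log2 normalized fluorescence. The dimers (550 ng, E. coli-expressed) were incubated for 60 min at room temperature in Tris-KCl buffer, pH 7.5, with NP40, BSA and poly(dA-dT) competitor. Detection used anti-MAX and secondary antibodies with a 543 nm scan.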

MYC (p64);MAX (p21), in MYC:MAX, sequence (P01106 16-454, chain 1 of 2): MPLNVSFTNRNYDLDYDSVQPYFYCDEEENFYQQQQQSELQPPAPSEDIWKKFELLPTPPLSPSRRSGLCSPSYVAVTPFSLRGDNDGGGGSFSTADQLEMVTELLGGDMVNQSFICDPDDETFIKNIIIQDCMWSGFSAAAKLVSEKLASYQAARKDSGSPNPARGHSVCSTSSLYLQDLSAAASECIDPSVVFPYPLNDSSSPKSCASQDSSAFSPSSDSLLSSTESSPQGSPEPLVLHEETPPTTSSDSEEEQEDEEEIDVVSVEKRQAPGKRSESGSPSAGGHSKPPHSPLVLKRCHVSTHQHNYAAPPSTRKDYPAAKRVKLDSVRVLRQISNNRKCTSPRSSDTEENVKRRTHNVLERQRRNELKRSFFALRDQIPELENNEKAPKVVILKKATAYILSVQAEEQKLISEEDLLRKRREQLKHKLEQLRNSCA
MYC (p64);MAX (p21), in MYC:MAX, sequence (P61244 other isoform, or with tags, fused parts or gaps |, chain 2 of 2): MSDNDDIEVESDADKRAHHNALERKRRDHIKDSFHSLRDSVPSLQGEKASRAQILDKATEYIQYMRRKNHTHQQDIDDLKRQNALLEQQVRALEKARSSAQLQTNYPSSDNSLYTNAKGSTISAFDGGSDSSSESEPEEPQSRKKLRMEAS

Sequence | binding signal
CCGGCTGACCGTAAGTATTAATAGCTAAGATTACTATATCGACG | 0.214 log2 normalized fluorescence
CCGGCAGAGAACGATGTTTAATAGCTAAGATTACTATATCGACG | 0.248 log2 normalized fluorescence
CCGGCAGACACGTCGTATTAATAGCTAAGATTACTATATCGACG | 0.32 log2 normalized fluorescence
CCGGCTGCATCGTGGTATTAATAGCTAAGATTACTATATCGACG | 0.636 log2 normalized fluorescence
CCGGCTGACACGTGGCATTAATAGCTAAGATTACTATATCGACG | 0.835 log2 normalized fluorescence
CCGGCTGCCACGTGCTTTTAATAGCTAAGATTACTATATCGACG | 0.652 log2 normalized fluorescence
CCGGCTGAAAGAGAGTATTAATAGCTAAGATTACTATATCGACG | -0.0282 log2 normalized fluorescence
CCGGCTGACGGATGGTATTAATAGCTAAGATTACTATATCGACG | 0.302 log2 normalized fluorescence
CCGGCTGAATTACTGTATTAATAGCTAAGATTACTATATCGACG | 0.0701 log2 normalized fluorescence
CCGGCTGAGTGAGTGTATTAATAGCTAAGATTACTATATCGACG | 0.08 log2 normalized fluorescence
CCGGCCGCCACGTGGTATTAATAGCTAAGATTACTATATCGACG | 0.88 log2 normalized fluorescence
CCGGCTGAAAGGGGGTATTAATAGCTAAGATTACTATATCGACG | 0.83 log2 normalized fluorescence
CCGGCTGAGTGTTAGTATTAATAGCTAAGATTACTATATCGACG | 0.177 log2 normalized fluorescence
CCGGCAGACATGGGGTATTAATAGCTAAGATTACTATATCGACG | 0.458 log2 normalized fluorescence
CCGGCTGAGAGGCCGTATTAATAGCTAAGATTACTATATCGACG | 0.0066 log2 normalized fluorescence
CCGGCTGATACTTGGTTTTAATAGCTAAGATTACTATATCGACG | 0.0375 log2 normalized fluorescence
CCGGCGGCCACGTGGTATTAATAGCTAAGATTACTATATCGACG | 0.783 log2 normalized fluorescence
CCGGCTGAGACCTGCTATTAATAGCTAAGATTACTATATCGACG | -0.0388 log2 normalized fluorescence
CCGGCTGAAGGACCGTATTAATAGCTAAGATTACTATATCGACG | 0.0673 log2 normalized fluorescence

Sequence | binding signal
CCGGCTAACACGTGGTATTAATAGCTAAGATTACTATATCGACG | 0.946 log2 normalized fluorescence
CCGGCTGAACGCGTGTATTAATAGCTAAGATTACTATATCGACG | 0.587 log2 normalized fluorescence
CCGGCATTCACGTGGTATTAATAGCTAAGATTACTATATCGACG | 0.958 log2 normalized fluorescence
CCGGCTGAGCGCAGGTATTAATAGCTAAGATTACTATATCGACG | 0.113 log2 normalized fluorescence
CCGGCTGAAAGGTCGTATTAATAGCTAAGATTACTATATCGACG | 0.0812 log2 normalized fluorescence
CCGGCTGATGTTCTGTATTAATAGCTAAGATTACTATATCGACG | 0.261 log2 normalized fluorescence
CCGGCTGACTGGTCGTATTAATAGCTAAGATTACTATATCGACG | 0.229 log2 normalized fluorescence
CCGGCTTGCACTTGGTATTAATAGCTAAGATTACTATATCGACG | 0.318 log2 normalized fluorescence
CCGGCTGACACACGGTCTTAATAGCTAAGATTACTATATCGACG | 0.354 log2 normalized fluorescence
CCGGCTGCCACGTCGTATTAATAGCTAAGATTACTATATCGACG | 0.37 log2 normalized fluorescence
CCGGCACTCACGTGGTATTAATAGCTAAGATTACTATATCGACG | 0.862 log2 normalized fluorescence
CCGGCTGAATACCTGTATTAATAGCTAAGATTACTATATCGACG | 0.159 log2 normalized fluorescence
CCGGCTGACCTTGAGTATTAATAGCTAAGATTACTATATCGACG | 0.204 log2 normalized fluorescence
CCGGCTGCGACGTGGTATTAATAGCTAAGATTACTATATCGACG | 0.41 log2 normalized fluorescence
CCGGCAGGCACGTGGTATTAATAGCTAAGATTACTATATCGACG | 0.815 log2 normalized fluorescence
CCGGCTGACACGTGAGATTAATAGCTAAGATTACTATATCGACG | 0.826 log2 normalized fluorescence
CCGGCTGACGCACTGTATTAATAGCTAAGATTACTATATCGACG | 0.457 log2 normalized fluorescence
CCGGCTAACACATGGTATTAATAGCTAAGATTACTATATCGACG | 0.6 log2 normalized fluorescence
CCGGCTGGCACGTGCTATTAATAGCTAAGATTACTATATCGACG | 0.722 log2 normalized fluorescence

Sequence | binding signal
CCGGCTGATGGCCTGTATTAATAGCTAAGATTACTATATCGACG | 0.18 log2 normalized fluorescence
CCGGCTGATGGCGGGTATTAATAGCTAAGATTACTATATCGACG | 0.232 log2 normalized fluorescence
CCGGCTGACTCGTGCTGTTAATAGCTAAGATTACTATATCGACG | 0.41 log2 normalized fluorescence
CCGGCTGACCGGGTGTATTAATAGCTAAGATTACTATATCGACG | 0.119 log2 normalized fluorescence
CCGGCTGAGCCAATGTATTAATAGCTAAGATTACTATATCGACG | 0.00395 log2 normalized fluorescence
CCGGCTCACACGTGGGCTTAATAGCTAAGATTACTATATCGACG | 0.832 log2 normalized fluorescence
CCGGCTTACACGTGGTGTTAATAGCTAAGATTACTATATCGACG | 0.827 log2 normalized fluorescence
CCGGCTGACACGTGATGTTAATAGCTAAGATTACTATATCGACG | 0.851 log2 normalized fluorescence
CCGGCTGACACGTGGTATTAATAGCTAAGATTACTATATCGACG | 0.825 log2 normalized fluorescence
CCGGCAGCTACGTGGTATTAATAGCTAAGATTACTATATCGACG | 0.389 log2 normalized fluorescence
CCGGCTGCCATGTGGGATTAATAGCTAAGATTACTATATCGACG | 0.899 log2 normalized fluorescence
CCGGCTGACCTATGGTATTAATAGCTAAGATTACTATATCGACG | 0.108 log2 normalized fluorescence
CCGGCTGACACGTGAAGTTAATAGCTAAGATTACTATATCGACG | 0.527 log2 normalized fluorescence
CCGGCAGACACGTGGTCTTAATAGCTAAGATTACTATATCGACG | 0.904 log2 normalized fluorescence
CCGGCTCACATGTGGTATTAATAGCTAAGATTACTATATCGACG | 0.918 log2 normalized fluorescence
CCGGCAGACACGTGGTATTAATAGCTAAGATTACTATATCGACG | 0.798 log2 normalized fluorescence
CCGGCTGACACGTGAACTTAATAGCTAAGATTACTATATCGACG | 0.796 log2 normalized fluorescence
CCGGCTGAACCAGTGTATTAATAGCTAAGATTACTATATCGACG | 0.036 log2 normalized fluorescence
